Assay outcomes (PubChem)
MEP2 TOR yeast: modulators of MEP2-GFP levels in yeast, primary screen, S. cerevisiae, multiplex flow cytometry, MLPCN library. AID 2016, 2009. GFP response vs DMSO, % at 10 µM. 330,000 compounds, 0.51% hits. S. cerevisiae MEP2-GFP strain, 3 h; 100% = DMSO control level;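 active means GFP response versus DMSO above a set limit, roughly screen mean plus 3 SD, cut at about 180% in these data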;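 further: median GFP fluorescence of the barcode-gated MEP2-GFP cells per well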
CIT2-GFP yeast: modulators of CIT2-GFP expression in yeast, primary screen, S. cerevisiae, GFP fusion, multiplex flow cytometry, MLPCN library. GFP response vs DMSO, % at 10 µM. 320,000 compounds, 0.065% hits. AID 2029, 2009. S. cerevisiae CIT2-GFP strain, 3 h; 100 means same as DMSO wells;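 active means GFP response relative to DMSO above a set limit, near the screen mean plus 3 SD, cut at about 150% in these data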;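 further: ratio of well median GFP fluorescence to mean of DMSO wells on the plate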
VLA-4 inh: inhibition in human VLA-4 binding assay, primary screen, VLA-4 allosteric modulator project, MLPCN library, flow cytometry, VLA-4 expressing cells. Integrin alpha-4 (Homo sapiens), P13612. ligand binding flow cytometry. inhibition, % (about 7 µM as worked out from the volumes in the protocol). 330,000 compounds, 0.2% hits. AID 2557, 2010; in the data active means inhibition above about 50%
Target sequence (P13612 whole entry, looked up): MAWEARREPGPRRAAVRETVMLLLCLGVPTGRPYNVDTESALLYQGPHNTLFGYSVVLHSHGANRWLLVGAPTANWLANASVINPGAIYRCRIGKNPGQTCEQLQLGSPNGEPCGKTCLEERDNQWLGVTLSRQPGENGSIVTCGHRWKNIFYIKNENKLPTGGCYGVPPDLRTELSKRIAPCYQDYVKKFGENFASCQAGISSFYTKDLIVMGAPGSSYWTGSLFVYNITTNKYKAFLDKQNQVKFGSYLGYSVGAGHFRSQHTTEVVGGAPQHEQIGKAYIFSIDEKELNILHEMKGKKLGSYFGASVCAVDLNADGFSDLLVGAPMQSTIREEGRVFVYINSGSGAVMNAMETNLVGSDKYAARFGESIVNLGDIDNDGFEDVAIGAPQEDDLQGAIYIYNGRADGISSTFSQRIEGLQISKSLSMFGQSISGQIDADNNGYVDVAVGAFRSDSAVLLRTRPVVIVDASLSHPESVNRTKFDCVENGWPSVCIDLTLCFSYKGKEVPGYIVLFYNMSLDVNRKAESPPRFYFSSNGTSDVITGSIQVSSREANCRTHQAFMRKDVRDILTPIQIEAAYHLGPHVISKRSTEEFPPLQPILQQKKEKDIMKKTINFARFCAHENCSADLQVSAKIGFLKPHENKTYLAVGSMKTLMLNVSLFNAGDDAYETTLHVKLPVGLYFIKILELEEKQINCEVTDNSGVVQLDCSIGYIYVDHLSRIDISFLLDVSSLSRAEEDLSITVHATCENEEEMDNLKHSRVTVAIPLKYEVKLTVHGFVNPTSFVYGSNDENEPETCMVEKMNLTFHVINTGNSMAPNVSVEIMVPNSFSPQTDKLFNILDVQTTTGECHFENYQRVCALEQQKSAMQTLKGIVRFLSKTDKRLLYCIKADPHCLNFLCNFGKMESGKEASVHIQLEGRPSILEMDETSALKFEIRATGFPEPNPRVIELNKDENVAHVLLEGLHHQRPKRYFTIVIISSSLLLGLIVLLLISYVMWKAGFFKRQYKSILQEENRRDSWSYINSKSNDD
RPL19A TOR yeast: RPL19A-GFP expression modulators in yeast, primary screen, cell-based, S. cerevisiae, multiplex flow cytometry, MLPCN | 330,000 compounds, 0.3% hits | AID 2025, 2009 | percent response vs DMSO, % at 10 µM | S. cerevisiae RPL19A-GFP strain, 3 h; active compounds read low;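 active means percent response vs DMSO below 50%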;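 further: median channel GFP fluorescence of the barcoded RPL19A-GFP strain; lower means less RPL19A-GFP as with rapamycin TOR inhibition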
LAP4 TOR yeast: modulators of LAP4-GFP expression in yeast, primary screen, S. cerevisiae, multiplex flow cytometry, MLPCN library | 3 h; median GFP as percent of DMSO wells | GFP response vs DMSO, % at 10 µM | 320,000 compounds, 0.34% hits;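 active means GFP response vs DMSO above a set limit, about the screen mean plus 3 SD, cut at about 150% in these data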
AGP1-GFP MLPCN: modulators of AGP1-GFP expression in yeast TOR pathway, primary screen, cell-based, multiplex flow cytometry, S. cerevisiae, MLPCN library | AID 2066, 2009 | 320,000 compounds, 0.02% hits | GFP response vs DMSO, % at 10 µM | 3 h; GFP as percent of DMSO wells;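 active means GFP response relative to DMSO above a set limit, near screen average plus 3 SD, cut at about 150% in these data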;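 further: median GFP channel fluorescence of the gated AGP1 strain per well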
LAP4 cherry2: LAP4-GFP expression modulators in yeast, confirmation, cell-based, second cherry pick, flow cytometry; shares compounds with LAP4 TOR yeast; GFP response vs DMSO, % at 10 µM; AID 2621, 2010; S. cerevisiae LAP4-GFP strain, 3 h; 590 compounds, 20% hits;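 active means GFP signal as percent of the solvent control above about 150%, meaning raised reporter expression, limit read from the data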
MEP2-GFP pick2: modulators of MEP2-GFP levels in yeast, confirmation, S. cerevisiae, flow cytometry GFP, second cherry picks; 590 compounds, 10% hits; GFP response vs DMSO, % at 10 µM; shares compounds with LAP4 TOR yeast; S. cerevisiae MEP2-GFP strain, 3 h;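 active means GFP signal above 150% of the solvent control wells, that is a rise of more than half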;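 further: median channel GFP fluorescence of all gated yeast cells per well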
RPL19A GFP CP2: RPL19A-GFP modulators in TOR pathway yeast, confirmation, cell-based, S. cerevisiae, flow cytometry, second cherry pick; shares compounds with LAP4 TOR yeast; S. cerevisiae RPL19A-GFP strain, 3 h; active compounds read low; 100% means same as DMSO wells; GFP response vs DMSO, % at 10 µM; 590 compounds, 3% hits; AID 2623, 2010;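 active means under 65% GFP response relative to DMSO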;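 further: median GFP channel fluorescence per well over the all cells gate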
CIT2-GFP pick2: modulators of CIT2-GFP expression in yeast, confirmation, flow cytometry, second cherry pick, single plex; AID 2624, 2010; 590 compounds, 8% hits; S. cerevisiae CIT2-GFP strain, 3 h; DMSO control wells read 100%; GFP response vs DMSO, % at 10 µM; shares compounds with LAP4 TOR yeast;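 active means GFP response vs DMSO above about 150%, limit read from the data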;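 further: median green fluorescence per well over all gated yeast cells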
AGP1-GFP pick2: AGP1-GFP expression modulators, hit retest, confirmation, cell-based, flow cytometry, S. cerevisiae, cherry pick set 2; shares compounds with LAP4 TOR yeast; 590 tested, under 10 active; AID 2643, 2010; S. cerevisiae AGP1-GFP strain, 3 h; percent response vs DMSO, % at 10 µM;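 active means over 150 percent of DMSO response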;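 further: median GFP channel fluorescence over all cells without mother daughter split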
Yeast autofluor: compound autofluorescence in yeast s288c, dose response, artefact control for yeast TOR pathway GFP screen, s288c strain | S. cerevisiae s288c, 520 nm autofluorescence, flow cytometry, 3 h; active compounds read high; zero means same as solvent-only cells | 610 tested, under 10 active | shares compounds with LAP4 TOR yeast | fluorescence change (kMESF span) at 33 µM;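 active means fluorescence span over the dose series, or activity score, above about 33, limit read from the data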
s288c autofl DR: autofluorescence of compounds in yeast s288c, dose response, artefact control for yeast TOR pathway GFP screen, primary hits, KU SAR, s288c parental; shares compounds with LAP4 TOR yeast; S. cerevisiae s288c parental, compound autofluorescence, flow cytometry, 3 h; fluorescence change (span) at 33 µM; 110 tested, under 10 active; AID 488829, 2010;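 active means fluorescence change span, or the activity score built from it, above 25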
TORC1 bypass: wild-type yeast growth inhibition sparing TORC1 bypass cells, mechanism study for yeast TOR pathway GFP screen, BY4741 wild type, TORC1 bypass strain. shares compounds with LAP4 TOR yeast. S. cerevisiae BY4741 spot growth rating, 48-72 h; active compounds read low. growth rating (0-3) at 30 µM. 120 tested, under 10 active;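 active means growth rating at most 1 for wild type yeast while the TORC1 bypass strain still grows fully, rated 3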
Hits are given with their value; n = inactive; x = no result given. Hits are enriched below; roughly 1.1% of the tested compounds scored in any of these assays.

SMILES | MEP2 TOR yeast | CIT2-GFP yeast | VLA-4 inh | RPL19A TOR yeast | LAP4 TOR yeast | AGP1-GFP MLPCN | others
CNc1nc(N)c([N+](=O)[O-])c(Nc2ccc(Cl)cc2)n1 | x | x | x | x | x | x | s288c autofl DR=n;TORC1 bypass=n
S=C(NCCNCc1ccccc1)NC1CCCCC1 | n | n | n | n | n | n | LAP4 cherry2=n;MEP2-GFP pick2=n;RPL19A GFP CP2=n;CIT2-GFP pick2=n;AGP1-GFP pick2=n
Oc1ccccc1C1CCCCC1c1ccccc1 (stereo not drawn) | n | n | n | n | n | n
CNc1nc(N)c([N+](=O)[O-])c(NCC2CCCO2)n1 (stereo not drawn) | n | n | n | n | n | n | s288c autofl DR=n;TORC1 bypass=n
N#C/C(=C/c1ccc(N2CCCCC2)o1)c1cccc(F)c1 | n | n | n | n | 151.6 | n | LAP4 cherry2=n;MEP2-GFP pick2=n;RPL19A GFP CP2=n;CIT2-GFP pick2=n;AGP1-GFP pick2=n
CC(C)C[C@@H](C(=O)NCc1ccco1)N1C(=O)N2CCc3c([nH]c4ccccc34)[C@@]2(C)C1=O | n | n | n | n | n | n
COc1cc(/C=C/C(=O)C2C(=O)C=C(C)OC2=O)cc(OC)c1O (stereo not drawn) | n | n | n | n | n | n
S=C(NCc1ccccc1)N1CCCCC1 | n | n | n | n | n | n
CNc1nc(N)c([N+](=O)[O-])c(Nc2ccccc2)n1 | x | x | x | x | x | x | s288c autofl DR=n;TORC1 bypass=n
CCOc1ccc(N(Cc2ccc(OC)cc2)C(=O)c2ccco2)cc1 | n | n | n | n | n | n
CC1CC(C)CN(S(=O)(=O)N2CCCC(C(=O)NC3CCCCC3C)C2)C1 (stereo not drawn) | n | n | n | n | n | n | LAP4 cherry2=n;MEP2-GFP pick2=n;RPL19A GFP CP2=n;CIT2-GFP pick2=n;AGP1-GFP pick2=n
O=C(COc1cc(F)ccc1[N+](=O)[O-])NCC1CCCO1 (stereo not drawn) | n | n | n | n | n | n
CCCCS(=O)(=O)/C=C\C=C/S(=O)(=O)CCCC | n | n | n | n | 173 | n | LAP4 cherry2=214;MEP2-GFP pick2=n;RPL19A GFP CP2=n;CIT2-GFP pick2=n;AGP1-GFP pick2=n;Yeast autofluor=n
